Here are results for five compounds from PubChem BioAssay (EPA / NIEHS).

What is called AC50 is the concentration giving half of the maximal activity seen.

“And” between values parts separate entries of the source, which are not always exact repeats. Equal entries are not always repeated. The source holds several records for some structures; these can differ, active in one and inactive in another. The source made the active and inactive calls. Rule for the calls: active = hit-call score of the fitted dose curve at least 0.9, where 1 is the maximum; inactive = score below 0.9.

A short description of experiment [1]: ATG_E_Box_CIS: Attagene CIS-FACTORIAL HepG2 Assay for human Enhancer Box (E-box) (AID 2282936). The settings on record: HepG2 E-box cis-reporter transcription, actives raise or lower the signal. In short, it runs like this: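 DMSO served as negative control and baseline for bidirectional fitting. Human hepatoma HepG2 cells, transiently transfected with cis-reporter constructs, were dosed 24 h; reporter mRNA read by RT-PCR and capillary electrophoresis.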

A short description of experiment [2]: ATG_M_61_CIS: Attagene CIS-FACTORIAL HepG2 Assay for M61 Transcription Factor (Internal Marker) (AID 2282937). The conditions noted are these: HepG2 Attagene CIS-FACTORIAL M61 internal marker reporter; actives raise or lower the signal. In short, it runs like this: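 Multiplexed reporter mRNA assay, HepG2 human hepatoma cells, 24 h treatment. Signal: FAM-labelled, HpaI-digested RT-PCR fragments by CE. Fit: bidirectional, baseline DMSO.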

The nature of experiment [3]: ATG_EGR_CIS: Attagene CIS-FACTORIAL HepG2 Assay for human Early Growth Response 1 (EGR1) (AID 2282938). The settings on record: HepG2 Attagene CIS-FACTORIAL EGR reporter mRNA; actives raise or lower the signal. In outline: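 Multiplexed cis-reporter system in human hepatoma HepG2 cells, transiently transfected. Cells are dosed for 24 h; reporter transcripts are amplified, fluorescently tagged and sized by capillary electrophoresis, with DMSO as negative control.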

A short description of experiment [4]: ATG_M_19_CIS: Attagene CIS-FACTORIAL HepG2 Assay for M19 Transcription Factor (Internal Marker) (AID 2282939). The settings on record: HepG2 Attagene CIS-FACTORIAL M19 internal marker reporter; actives raise or lower the signal. In short, it runs like this: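 HepG2, MRTU transient transfection, 24 h dosing. Total RNA → RT-PCR → 6-FAM primer extension → HpaI digest → CE fluorescence. Bidirectional curve fit, DMSO negative control.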

Experiment [5] in a line: ATG_ERE_CIS: Attagene CIS-FACTORIAL HepG2 Assay for Estrogen Response Element (ERE) (AID 2282940). The settings on record: HepG2 ERE cis-reporter, Attagene RNA transcript; actives raise or lower the signal. In outline: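 After a 24 h chemical treatment, RNA from reporter-transfected HepG2 cells is reverse-transcribed, PCR-amplified and fluorescently labelled. Fragments separated by capillary electrophoresis give reporter signal; DMSO serves as negative control.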

Experiment [6] in a line: ATG_Ets_CIS: Attagene CIS-FACTORIAL HepG2 Assay for human Erythroblast Transformation Specific (ETS) (AID 2282941). The settings on record: HepG2 ETS cis-reporter transcription, actives raise or lower the signal. In short, it runs like this:
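HepG2 cells transiently transfected with cis-promoter reporter transcription units were dosed for 24 h; reporter mRNA was measured by RT-PCR, 6-FAM primer extension, HpaI digestion and capillary electrophoresis, with bidirectional fitting against DMSO baseline.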

Experiment [7] concerns the target Hepatocyte nuclear factor 3-beta (Homo sapiens) (UniProt Q9Y261). Briefly: ATG_FoxA2_CIS: Attagene CIS-FACTORIAL HepG2 Assay for human Forkhead box A2 (FOXA2) (AID 2282942). The conditions noted are these: HepG2 cis-reporter transcription factor activity, 24 h; actives raise or lower the signal. In outline: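 Multiplexed cis-element reporter assay in transiently transfected HepG2. Twenty-four hours post-dosing, RNA was reverse-transcribed, amplified, FAM-labelled, HpaI-digested and separated by CE. Activity gain or loss relative to DMSO.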

Experiment [8] is described as follows: ATG_FoxO_CIS: Attagene CIS-FACTORIAL HepG2 Assay for human Forkhead box O (FoxO) (AID 2282943). The settings on record: HepG2 Attagene cis-reporter, FoxO element, mRNA; actives raise or lower the signal. In short, it runs like this: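 Endogenous transcription factor activity read from multiplexed cis-promoter reporter transcripts in transiently transfected HepG2, 24 h after dosing. Reporter RNA measured via RT-PCR plus capillary electrophoresis of FAM-labeled products; gain or loss relative to DMSO.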

The nature of experiment [9]: ATG_GATA_CIS: Attagene CIS-FACTORIAL HepG2 Assay for human GATA Binding Protein (AID 2282944). The settings on record: HepG2 GATA cis-element reporter, Attagene multiplex mRNA; actives raise or lower the signal. In outline: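 Cells: HepG2, transiently transfected with cis-regulated reporter transcription units. Exposure: 24 h. Detection: RT-PCR plus capillary electrophoresis of FAM-labeled fragments. Analysis: bidirectional, DMSO as baseline.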

Experiment [10] can be described thus: ATG_GLI_CIS: Attagene CIS-FACTORIAL HepG2 Assay for human Zinc Finger Protein GLI1 (AID 2282945). The conditions noted are these: HepG2, Attagene cis-factorial reporter mRNA, GLI element; actives raise or lower the signal. In outline: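 Bidirectional curve fits relative to DMSO, using reporter mRNA levels from RT-PCR plus capillary electrophoresis. Cells were HepG2 transiently carrying cis-regulated reporter constructs, harvested 24 h after dosing.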

The nature of experiment [11]: ATG_GRE_CIS: Attagene CIS-FACTORIAL HepG2 Assay for human Glucocorticoid Response Elements (GRE) (AID 2282947). The conditions noted are these: HepG2 GRE cis-reporter, Attagene multiplex mRNA; actives raise or lower the signal. In outline: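 Assay uses human hepatoma HepG2 cells transfected with cis-promoter reporter units, exposed 24 h. mRNA from reporters detected by RT-PCR plus capillary electrophoresis; DMSO serves as negative control and baseline.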

Experiment [12] in a line: ATG_ISRE_CIS: Attagene CIS-FACTORIAL HepG2 Assay for human Interferon Regulatory Factor 1 (IRF1) binding to an Interferon-Stimulated Response Element (ISRE) (AID 2282948). The settings on record: HepG2 ISRE cis-reporter (Attagene), mRNA transcription readout; actives raise or lower the signal. In outline:
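HepG2 cells transiently transfected with multiplexed cis-promoter reporter units; after 24 h compound exposure, reporter mRNA quantified by RT-PCR, FAM labelling, HpaI digestion and capillary electrophoresis. Bidirectional fit versus DMSO baseline.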

The nature of experiment [13]: ATG_M_32_CIS: Attagene CIS-FACTORIAL HepG2 Assay for M32 Transcription Factor (Internal Marker) (AID 2282949).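 Note: background control marker of the multiplexed CIS panel rather than a real target.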 The settings on record: HepG2 Attagene cis-factorial M32 reporter, mRNA; actives raise or lower the signal. In outline: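 Internal background marker read-out: RT-PCR/capillary electrophoresis fluorescence of reporter transcripts from transiently transfected HepG2 cells after 24 h chemical exposure. Activity fitted bidirectionally relative to DMSO negative control.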

The target of experiment [14] is Hypoxia-inducible factor 1-alpha (Homo sapiens) (UniProt Q16665). Briefly: ATG_HIF1a_CIS: Attagene CIS-FACTORIAL HepG2 Assay for human Hypoxia Inducible Factor 1 (HIF1A) (AID 2282951). The settings on record: HepG2 Attagene cis-factorial HIF1a reporter transcription; actives raise or lower the signal. In short, it runs like this: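 Cis-element reporter constructs were transiently transfected into HepG2 cells, which were treated for 24 h; reporter RNA was reverse-transcribed, amplified, labelled and resolved by capillary electrophoresis.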
Chain of Hypoxia-inducible factor 1-alpha (Homo sapiens) (Q16665 whole entry, looked up): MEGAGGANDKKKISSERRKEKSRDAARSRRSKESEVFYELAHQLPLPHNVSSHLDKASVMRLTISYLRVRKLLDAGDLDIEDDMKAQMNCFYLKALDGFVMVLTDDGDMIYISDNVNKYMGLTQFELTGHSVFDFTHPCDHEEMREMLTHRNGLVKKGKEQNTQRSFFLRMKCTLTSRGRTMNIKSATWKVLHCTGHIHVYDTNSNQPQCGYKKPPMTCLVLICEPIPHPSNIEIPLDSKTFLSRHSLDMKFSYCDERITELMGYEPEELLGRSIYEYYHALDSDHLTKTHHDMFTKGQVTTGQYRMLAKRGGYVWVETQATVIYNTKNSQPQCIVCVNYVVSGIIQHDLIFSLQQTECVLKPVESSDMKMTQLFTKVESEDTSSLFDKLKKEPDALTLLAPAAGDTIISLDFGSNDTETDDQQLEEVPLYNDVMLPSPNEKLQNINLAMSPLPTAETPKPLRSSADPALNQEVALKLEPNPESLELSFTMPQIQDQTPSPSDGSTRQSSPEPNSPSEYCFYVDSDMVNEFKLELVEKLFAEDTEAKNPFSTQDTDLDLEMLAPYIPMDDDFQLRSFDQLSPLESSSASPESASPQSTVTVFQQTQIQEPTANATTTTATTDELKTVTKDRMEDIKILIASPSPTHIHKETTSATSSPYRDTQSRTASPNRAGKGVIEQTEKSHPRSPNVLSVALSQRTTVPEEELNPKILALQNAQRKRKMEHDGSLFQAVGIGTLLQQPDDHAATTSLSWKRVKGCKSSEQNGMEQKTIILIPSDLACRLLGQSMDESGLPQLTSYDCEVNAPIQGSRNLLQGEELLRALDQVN

Experiment [15] deals with Hepatocyte nuclear factor 6 (Homo sapiens) (UniProt Q9UBC0). In words: ATG_HNF6_CIS: Attagene CIS-FACTORIAL HepG2 Assay for human Hepatocyte Nuclear Factor 6 (HNF6) (AID 2282952). The settings on record: HepG2 Attagene cis-factorial HNF6 reporter transcription; actives raise or lower the signal. In outline:
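Cells are HepG2 carrying transiently transfected cis-promoter reporter units. Treatment lasts 24 h, after which reporter transcripts are reverse-transcribed, amplified, FAM-labelled and sized by capillary electrophoresis. DMSO serves as baseline.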

The target of experiment [16] is Heat shock factor protein 1 (Homo sapiens) (UniProt Q00613). In words: ATG_HSE_CIS: Attagene CIS-FACTORIAL HepG2 Assay for human Heat Shock Transcription Factor 1 (HSE) (AID 2282953). The settings on record: HepG2 HSE cis-reporter, Attagene RNA transcription; actives raise or lower the signal. In outline:
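Reporter mRNA induction in HepG2 is measured 24 h after dosing, using transiently transfected multiplexed cis-regulated reporter units. Signal comes from capillary electrophoresis of labelled RT-PCR products, with DMSO as negative control.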

Experiment [17] can be described thus: ATG_MRE_CIS: Attagene CIS-FACTORIAL HepG2 Assay for human Metal Responsive Element (MRE) (AID 2282954). The conditions noted are these: HepG2 MRE cis-reporter transcription, Attagene multiplex; actives raise or lower the signal. In short, it runs like this:
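After a 24 h chemical exposure, transiently transfected HepG2 cells yield RNA whose reporter sequences are amplified, FAM-labelled and sized by capillary electrophoresis. Curves are fitted bidirectionally relative to DMSO.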

Experiment [18] in a line: ATG_PBREM_CIS: Attagene CIS-FACTORIAL HepG2 Assay for human Phenobarbital-responsive Enhancer Module (PBREM) (AID 2282955). The conditions noted are these: HepG2 PBREM cis-reporter, Attagene multiplexed transcription; actives raise or lower the signal. In outline:
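Multiplexed cis-reporter readout in human hepatoma HepG2 cells; PBREM-regulated transcript quantified after 24 h exposure by fluorescent RT-PCR fragment analysis. Signal changes up or down fitted relative to DMSO.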

The target in experiment [19] is Bile acid receptor (Homo sapiens) (UniProt Q96RI1). In words: ATG_IR1_CIS: Attagene CIS-FACTORIAL HepG2 Assay for human Nuclear Receptor Subfamily 1 Group H Member 4 (NR1H4), IR1 submotif (AID 2282946). The settings on record: IR1 reporter transcription, actives raise or lower the signal. In short, it runs like this: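 Cells (human HepG2) carry transiently transfected cis-promoter reporter transcription units. Compounds are incubated 24 h, total RNA is reverse-transcribed and amplified, and labelled fragments are resolved by capillary electrophoresis. Curves use DMSO as baseline.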
Chain of Bile acid receptor (Homo sapiens) (Q96RI1 whole entry, looked up, the tested form may be a part): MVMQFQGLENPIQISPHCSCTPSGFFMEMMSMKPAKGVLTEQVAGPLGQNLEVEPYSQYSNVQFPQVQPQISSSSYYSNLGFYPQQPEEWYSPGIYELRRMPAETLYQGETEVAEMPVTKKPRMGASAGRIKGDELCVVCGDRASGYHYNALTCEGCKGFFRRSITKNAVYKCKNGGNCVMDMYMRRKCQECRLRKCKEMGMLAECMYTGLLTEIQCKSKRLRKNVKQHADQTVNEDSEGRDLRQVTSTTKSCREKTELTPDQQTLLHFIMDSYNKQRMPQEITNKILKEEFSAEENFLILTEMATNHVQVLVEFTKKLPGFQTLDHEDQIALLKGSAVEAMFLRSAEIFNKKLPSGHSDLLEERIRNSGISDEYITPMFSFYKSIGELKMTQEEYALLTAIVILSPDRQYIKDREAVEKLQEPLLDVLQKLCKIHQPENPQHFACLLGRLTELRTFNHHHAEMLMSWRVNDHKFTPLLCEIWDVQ

The nature of experiment [20]: ATG_M_06_CIS: Attagene CIS-FACTORIAL HepG2 Assay for M06 Transcription Factor (Internal Marker) (AID 2282950). The conditions noted are these: HepG2 Attagene CIS-FACTORIAL M06 internal marker reporter; actives raise or lower the signal. In short, it runs like this:
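Measured 24 h post-dosing in transiently transfected HepG2 cells, this internal-marker endpoint reports reporter mRNA via RT-PCR with fluorescent primer extension and capillary electrophoresis. DMSO served as negative control and baseline for bidirectional fitting.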

Chain of Hepatocyte nuclear factor 3-beta (Homo sapiens) (Q9Y261 whole entry, looked up): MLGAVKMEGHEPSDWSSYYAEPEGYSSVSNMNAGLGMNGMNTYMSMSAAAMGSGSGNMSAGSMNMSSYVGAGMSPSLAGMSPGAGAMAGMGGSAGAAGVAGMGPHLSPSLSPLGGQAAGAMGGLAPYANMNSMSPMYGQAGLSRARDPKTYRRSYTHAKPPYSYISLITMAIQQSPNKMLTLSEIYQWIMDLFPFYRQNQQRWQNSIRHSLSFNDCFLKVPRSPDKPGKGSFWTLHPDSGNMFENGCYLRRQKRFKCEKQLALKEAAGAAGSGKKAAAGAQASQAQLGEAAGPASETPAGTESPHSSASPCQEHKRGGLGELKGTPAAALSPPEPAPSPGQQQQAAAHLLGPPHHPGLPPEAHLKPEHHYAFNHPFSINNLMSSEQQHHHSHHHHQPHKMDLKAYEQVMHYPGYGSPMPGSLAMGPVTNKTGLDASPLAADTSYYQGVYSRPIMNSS
Chain of Hepatocyte nuclear factor 6 (Homo sapiens) (Q9UBC0 whole entry, looked up): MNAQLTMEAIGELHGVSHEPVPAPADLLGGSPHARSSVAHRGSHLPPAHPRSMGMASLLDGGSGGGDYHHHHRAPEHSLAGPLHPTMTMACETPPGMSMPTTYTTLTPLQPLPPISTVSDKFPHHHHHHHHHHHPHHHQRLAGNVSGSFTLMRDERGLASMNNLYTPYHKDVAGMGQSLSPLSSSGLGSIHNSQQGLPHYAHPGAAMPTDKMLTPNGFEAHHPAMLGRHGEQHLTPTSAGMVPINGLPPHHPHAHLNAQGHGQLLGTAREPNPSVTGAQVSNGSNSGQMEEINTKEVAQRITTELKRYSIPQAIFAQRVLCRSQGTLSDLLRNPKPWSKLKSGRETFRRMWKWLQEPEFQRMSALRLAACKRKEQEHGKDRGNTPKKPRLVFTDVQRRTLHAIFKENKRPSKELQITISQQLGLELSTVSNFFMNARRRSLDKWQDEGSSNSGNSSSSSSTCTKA
Chain of Heat shock factor protein 1 (Homo sapiens) (Q00613 whole entry, looked up): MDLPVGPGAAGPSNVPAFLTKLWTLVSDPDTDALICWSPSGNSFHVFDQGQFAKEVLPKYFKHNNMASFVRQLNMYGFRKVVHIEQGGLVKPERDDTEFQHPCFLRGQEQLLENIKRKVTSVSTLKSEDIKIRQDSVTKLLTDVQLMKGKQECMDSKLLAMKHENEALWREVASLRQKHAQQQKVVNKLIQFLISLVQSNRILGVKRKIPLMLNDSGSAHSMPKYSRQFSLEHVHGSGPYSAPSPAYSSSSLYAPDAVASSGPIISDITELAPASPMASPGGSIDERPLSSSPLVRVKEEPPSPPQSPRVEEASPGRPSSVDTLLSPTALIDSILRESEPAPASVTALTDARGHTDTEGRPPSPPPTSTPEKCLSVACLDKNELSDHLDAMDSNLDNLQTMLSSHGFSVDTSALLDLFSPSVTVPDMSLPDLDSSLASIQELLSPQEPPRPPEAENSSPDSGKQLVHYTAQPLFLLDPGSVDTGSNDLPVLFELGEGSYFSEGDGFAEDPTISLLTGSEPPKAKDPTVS

Turning to `Oc1ccc(C(c2ccc(O)cc2)(C(F)(F)F)C(F)(F)F)cc1`, the result in [1], in experiment [2], in experiment [3], in experiment [4], in experiment [6] and in experiment [7] was inactive. The compound was called inactive in [8], in [9], in experiment [10], in experiment [11], in experiment [12] and in experiment [13]. The outcome in experiment [14], in experiment [15] and in experiment [18] was inactive. For the same compound, the AC50 was 11.1 µM (active) and 16.5 µM (active) in [3]; 127 nM (active) [middle of 4 runs] in [5]; 15.5 µM (active) and 17.5 µM (active) in experiment [6]; 20.1 µM (active) and 11.1 µM (active) in experiment [12]; 16.3 µM (active) [middle of 4 runs] in experiment [16]; 16.2 µM (active) [middle of 4 runs] in experiment [17].
For the compound `ClC(Cl)=C(c1ccc(Cl)cc1)c1ccc(Cl)cc1`, the AC50 is 58.3 µM (active) and 24.8 µM (active) in experiment [1]; 14 µM (active) [middle of 4 runs] in [5]; 155 µM (active) in experiment [9]; 131 µM (active) and 63.1 µM (active) and 121 µM (active) in experiment [10]; 21.5 µM (active) and 27.7 µM (active) and 184 µM (active) in experiment [19]; 100 µM (active) in [12]. Moreover, the figures for the AC50 in experiment [14], in [16] and in experiment [17] were 169 µM (active), 174 µM (active) and 156 µM (active), respectively. For the same compound, the outcome in experiment [1], in experiment [2], in experiment [3], in [6], in experiment [7] and in [8] was inactive. Also, the compound was classed as inactive in experiment [9], in experiment [10], in [19], in [11], in experiment [12] and in [13]. The compound was classed as inactive in experiment [20], in experiment [14], in [15], in experiment [16], in experiment [17] and in experiment [18].
For `CCCCCCCCCc1ccc(O)cc1`, the AC50 is 63.2 µM (active) in experiment [1]; 49.7 µM (active) in [9]; 184 µM (active) in experiment [10]; 166 µM (active) in experiment [13]; 178 µM (active) in [14]; 145 µM (active) in [15]. In addition, the AC50 in experiment [17] was 17.5 µM (active). Also, the result in [1], in experiment [2], in [3], in [4], in experiment [6] and in [7] was inactive. The outcome in experiment [8], in experiment [9], in experiment [10], in experiment [12], in experiment [13] and in experiment [20] was inactive. The outcome in experiment [14], in experiment [15], in experiment [16], in experiment [17] and in experiment [18] was inactive.
As for `C=CC(N)=O`, the result in [1], in [2], in experiment [3], in experiment [4], in experiment [5] and in experiment [6] was inactive. For the same compound, the compound was called inactive in [7], in experiment [8], in experiment [9], in experiment [10], in experiment [11] and in experiment [12]. In addition, the result in [13], in experiment [15], in [16] and in experiment [17] was inactive. Moreover, the AC50 in experiment [14] is 26 µM (active).
With `CCOCCOC(C)=O`, the outcome in [1], in experiment [2], in experiment [3], in [4], in experiment [5] and in experiment [6] was inactive. Further, the compound was called inactive in [7], in experiment [8], in experiment [9], in experiment [10], in [11] and in experiment [12]. Besides, the result in experiment [13], in [20], in experiment [14], in experiment [15], in experiment [16] and in [17] was inactive.
